Key:
Assay in all cases: DAPPL (digital affinity profiling via proximity ligation, sequencing); 10 mM Tris-HCl pH 7.5, 50 mM NaCl, 1 mM DTT, 4% glycerol, room temperature, 30 min; GST-TFs on glutathione beads, 16-mer random dsDNA library, 0.1% formaldehyde crosslink after washing; high values mean tight binding
FEV = molecular target: T1, FEV (Homo sapiens, UniProt Q99581 1-238); conditions: protein: recombinant; tags: N-terminal GST; dsDNA, one strand shown
T1 sequence: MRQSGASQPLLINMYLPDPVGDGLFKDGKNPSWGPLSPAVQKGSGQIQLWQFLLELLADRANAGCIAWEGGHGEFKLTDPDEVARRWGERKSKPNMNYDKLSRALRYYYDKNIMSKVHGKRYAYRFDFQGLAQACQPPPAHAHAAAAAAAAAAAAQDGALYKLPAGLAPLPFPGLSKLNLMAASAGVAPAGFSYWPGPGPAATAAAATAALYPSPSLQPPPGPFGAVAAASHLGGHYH
Procedure, shortened: (§1)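 The binding signal reported is, for every hexamer, its read frequency for a factor over its read frequency for the tag-only sample. Reads came from pools of yeast-expressed, GST-fused human transcription factors on glutathione beads, barcoded with DNA and mixed with that sample, which were incubated with 200 nmole of a random double-stranded 16-mer DNA library in Tris/NaCl/DTT/glycerol buffer at room temperature for 30 min. After washing, the pools were crosslinked with 0.1% formaldehyde, proximity-ligated with BsaI/T4 ligase for 1 h at 37 °C, PCR-amplified and sequenced on an Illumina NextSeq500.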

ETV5 = ETV5 (Homo sapiens, UniProt P41161 1-510); conditions: protein: recombinant; tags: N-terminal GST; dsDNA, one strand shown
Procedure, shortened: as §1

HSF1 = HSF1 (Homo sapiens, UniProt Q00613 1-529); conditions: protein: recombinant; tags: N-terminal GST; chain copies: 3; dsDNA, one strand shown
Procedure, shortened: as §1

SPIC = molecular target: T2, SPIC (Homo sapiens, UniProt Q8N5J4 1-248); conditions: protein: recombinant; tags: N-terminal GST; dsDNA, one strand shown
T2 sequence: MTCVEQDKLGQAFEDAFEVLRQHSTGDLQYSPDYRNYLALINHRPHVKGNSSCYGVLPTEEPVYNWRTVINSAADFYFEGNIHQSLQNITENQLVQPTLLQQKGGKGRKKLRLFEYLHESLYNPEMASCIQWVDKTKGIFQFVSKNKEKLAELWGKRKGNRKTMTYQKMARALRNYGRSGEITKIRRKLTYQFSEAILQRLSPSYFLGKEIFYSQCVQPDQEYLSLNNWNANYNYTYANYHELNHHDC
Procedure, shortened: as §1

ELF4 = ELF4 (Homo sapiens, UniProt Q99607 1-663); conditions: protein: recombinant; tags: N-terminal GST; dsDNA, one strand shown
Procedure, shortened: as §1

ELK4 = molecular target: T3, ELK4 (Homo sapiens, UniProt P28324-2 1-405); conditions: protein: recombinant; tags: N-terminal GST; dsDNA, one strand shown
T3 sequence: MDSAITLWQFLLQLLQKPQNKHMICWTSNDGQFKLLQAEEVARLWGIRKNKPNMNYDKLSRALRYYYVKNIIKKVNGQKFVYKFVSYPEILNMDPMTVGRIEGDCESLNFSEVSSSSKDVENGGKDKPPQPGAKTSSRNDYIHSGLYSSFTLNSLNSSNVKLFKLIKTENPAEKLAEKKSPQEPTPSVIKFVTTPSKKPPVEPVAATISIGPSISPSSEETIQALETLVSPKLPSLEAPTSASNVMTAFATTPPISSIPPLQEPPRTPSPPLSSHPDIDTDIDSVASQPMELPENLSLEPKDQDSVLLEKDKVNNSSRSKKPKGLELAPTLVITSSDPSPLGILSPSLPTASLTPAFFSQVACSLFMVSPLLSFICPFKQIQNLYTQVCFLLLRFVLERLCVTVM
Procedure, shortened: as §1

ELF3 = molecular target: T4, ELF3 (Homo sapiens, UniProt P78545 1-371); conditions: protein: recombinant; tags: N-terminal GST; dsDNA, one strand shown
T4 sequence: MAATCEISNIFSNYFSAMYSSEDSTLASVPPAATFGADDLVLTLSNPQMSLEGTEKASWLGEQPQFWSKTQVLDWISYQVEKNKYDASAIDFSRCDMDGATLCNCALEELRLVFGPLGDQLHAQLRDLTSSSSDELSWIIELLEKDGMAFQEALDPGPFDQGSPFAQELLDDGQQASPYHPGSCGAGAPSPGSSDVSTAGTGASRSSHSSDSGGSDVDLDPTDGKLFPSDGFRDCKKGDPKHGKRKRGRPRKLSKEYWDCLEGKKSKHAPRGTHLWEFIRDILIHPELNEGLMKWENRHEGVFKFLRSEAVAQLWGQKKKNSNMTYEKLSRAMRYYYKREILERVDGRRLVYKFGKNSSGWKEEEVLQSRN
Procedure, shortened: as §1

ETV1 = ETV1 (Homo sapiens, UniProt P50549 1-477); conditions: protein: recombinant; tags: N-terminal GST; dsDNA, one strand shown
Procedure, shortened: as §1

ERF = molecular target: T5, ERF (Homo sapiens, UniProt P50548 1-548); conditions: protein: recombinant; tags: N-terminal GST; dsDNA, one strand shown
T5 sequence: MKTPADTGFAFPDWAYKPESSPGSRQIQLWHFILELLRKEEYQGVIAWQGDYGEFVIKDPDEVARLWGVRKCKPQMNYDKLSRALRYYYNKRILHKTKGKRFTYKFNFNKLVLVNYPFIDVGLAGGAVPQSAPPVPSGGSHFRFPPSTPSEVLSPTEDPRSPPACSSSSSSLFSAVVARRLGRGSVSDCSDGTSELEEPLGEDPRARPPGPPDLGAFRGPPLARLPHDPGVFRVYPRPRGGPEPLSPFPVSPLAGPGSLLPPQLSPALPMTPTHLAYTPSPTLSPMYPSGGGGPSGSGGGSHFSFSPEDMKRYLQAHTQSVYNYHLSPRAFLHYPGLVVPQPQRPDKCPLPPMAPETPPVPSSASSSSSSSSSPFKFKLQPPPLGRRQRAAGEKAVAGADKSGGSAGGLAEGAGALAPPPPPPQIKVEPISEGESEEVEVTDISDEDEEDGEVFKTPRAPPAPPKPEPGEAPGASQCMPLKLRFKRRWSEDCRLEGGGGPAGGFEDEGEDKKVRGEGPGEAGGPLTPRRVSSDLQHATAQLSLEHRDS
Procedure, shortened: as §1

ETS2 = molecular target: T6, ETS2 (Homo sapiens, UniProt P15036 1-469); conditions: protein: recombinant; tags: N-terminal GST; dsDNA, one strand shown
T6 sequence: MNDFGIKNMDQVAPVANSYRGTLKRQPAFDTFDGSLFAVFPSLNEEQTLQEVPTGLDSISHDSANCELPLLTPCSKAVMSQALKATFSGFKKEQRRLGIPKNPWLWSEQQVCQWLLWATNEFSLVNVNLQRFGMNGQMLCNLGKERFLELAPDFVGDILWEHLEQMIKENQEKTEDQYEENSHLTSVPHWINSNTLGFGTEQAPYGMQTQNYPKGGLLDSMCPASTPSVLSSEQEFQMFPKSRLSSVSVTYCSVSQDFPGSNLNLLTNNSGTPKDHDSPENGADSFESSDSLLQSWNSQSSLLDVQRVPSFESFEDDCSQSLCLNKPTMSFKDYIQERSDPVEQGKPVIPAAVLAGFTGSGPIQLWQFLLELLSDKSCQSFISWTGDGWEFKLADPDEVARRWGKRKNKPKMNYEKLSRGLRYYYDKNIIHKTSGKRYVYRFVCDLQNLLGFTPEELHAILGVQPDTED
Procedure, shortened: as §1

SPDEF = molecular target: T7, SPDEF (Homo sapiens, UniProt O95238 1-335); conditions: protein: recombinant; tags: N-terminal GST; dsDNA, one strand shown
T7 sequence: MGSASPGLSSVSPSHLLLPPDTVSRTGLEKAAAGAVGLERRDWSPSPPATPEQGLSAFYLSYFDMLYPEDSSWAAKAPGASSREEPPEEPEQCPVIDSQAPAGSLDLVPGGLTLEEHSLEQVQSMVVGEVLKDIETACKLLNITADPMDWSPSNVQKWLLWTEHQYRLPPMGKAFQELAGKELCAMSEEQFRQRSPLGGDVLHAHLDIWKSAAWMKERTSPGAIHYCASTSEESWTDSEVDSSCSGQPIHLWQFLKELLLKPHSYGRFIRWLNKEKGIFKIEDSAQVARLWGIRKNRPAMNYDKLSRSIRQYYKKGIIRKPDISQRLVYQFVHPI
Procedure, shortened: as §1

ELF5 = molecular target: T8, ELF5 (Homo sapiens, UniProt Q9UKW6-2 1-255); conditions: protein: recombinant; tags: N-terminal GST; dsDNA, one strand shown
T8 sequence: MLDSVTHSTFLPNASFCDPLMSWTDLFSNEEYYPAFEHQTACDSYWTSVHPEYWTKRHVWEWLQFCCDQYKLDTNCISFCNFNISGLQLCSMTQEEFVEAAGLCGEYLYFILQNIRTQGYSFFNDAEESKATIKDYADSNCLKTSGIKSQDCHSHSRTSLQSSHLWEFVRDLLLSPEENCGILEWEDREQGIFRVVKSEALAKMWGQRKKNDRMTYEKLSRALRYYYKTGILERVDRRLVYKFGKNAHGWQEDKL
Procedure, shortened: as §1

ETV3 = molecular target: T9, ETV3 (Homo sapiens, UniProt P41162-2 1-143); conditions: protein: recombinant; tags: N-terminal GST; dsDNA, one strand shown
T9 sequence: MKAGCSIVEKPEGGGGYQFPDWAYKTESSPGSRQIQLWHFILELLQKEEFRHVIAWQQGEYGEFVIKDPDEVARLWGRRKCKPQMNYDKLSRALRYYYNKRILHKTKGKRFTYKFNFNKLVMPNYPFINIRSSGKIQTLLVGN
Procedure, shortened: as §1

ETV6 = ETV6 (Homo sapiens, UniProt P41212 1-452); conditions: protein: recombinant; tags: N-terminal GST; dsDNA, one strand shown
Procedure, shortened: as §1

CRX = CRX (Homo sapiens, UniProt O43186 1-299); conditions: protein: recombinant; tags: N-terminal GST; dsDNA, one strand shown
Procedure, shortened: as §1

ETV3L = molecular target: T10, ETV3L (Homo sapiens, UniProt Q6ZN32 1-361); conditions: protein: recombinant; tags: N-terminal GST; dsDNA, one strand shown
T10 sequence: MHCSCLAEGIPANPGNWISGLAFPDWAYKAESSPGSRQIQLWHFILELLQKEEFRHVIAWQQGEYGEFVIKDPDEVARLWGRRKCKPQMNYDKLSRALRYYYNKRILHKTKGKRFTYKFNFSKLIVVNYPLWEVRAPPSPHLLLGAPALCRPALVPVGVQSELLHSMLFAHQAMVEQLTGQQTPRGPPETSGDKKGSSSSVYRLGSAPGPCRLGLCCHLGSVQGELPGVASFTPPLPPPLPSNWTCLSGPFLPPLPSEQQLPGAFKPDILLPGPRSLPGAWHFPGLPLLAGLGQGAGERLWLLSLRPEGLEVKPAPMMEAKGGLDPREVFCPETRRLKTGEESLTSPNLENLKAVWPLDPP
Procedure, shortened: as §1

ETV7 = molecular target: T11, ETV7 (Homo sapiens, UniProt Q9Y603 1-341); conditions: protein: recombinant; tags: N-terminal GST; dsDNA, one strand shown
T11 sequence: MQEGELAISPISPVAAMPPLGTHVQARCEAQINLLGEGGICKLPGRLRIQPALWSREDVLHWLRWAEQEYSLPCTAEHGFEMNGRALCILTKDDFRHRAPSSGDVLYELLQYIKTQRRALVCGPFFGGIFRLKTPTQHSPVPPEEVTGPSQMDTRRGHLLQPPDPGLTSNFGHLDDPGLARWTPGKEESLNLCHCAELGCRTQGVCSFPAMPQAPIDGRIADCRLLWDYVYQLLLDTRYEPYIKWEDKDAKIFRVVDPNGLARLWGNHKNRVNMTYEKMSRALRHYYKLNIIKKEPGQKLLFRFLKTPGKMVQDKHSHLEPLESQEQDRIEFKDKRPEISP
Procedure, shortened: as §1

ELF4, sequence (Q99607 whole entry): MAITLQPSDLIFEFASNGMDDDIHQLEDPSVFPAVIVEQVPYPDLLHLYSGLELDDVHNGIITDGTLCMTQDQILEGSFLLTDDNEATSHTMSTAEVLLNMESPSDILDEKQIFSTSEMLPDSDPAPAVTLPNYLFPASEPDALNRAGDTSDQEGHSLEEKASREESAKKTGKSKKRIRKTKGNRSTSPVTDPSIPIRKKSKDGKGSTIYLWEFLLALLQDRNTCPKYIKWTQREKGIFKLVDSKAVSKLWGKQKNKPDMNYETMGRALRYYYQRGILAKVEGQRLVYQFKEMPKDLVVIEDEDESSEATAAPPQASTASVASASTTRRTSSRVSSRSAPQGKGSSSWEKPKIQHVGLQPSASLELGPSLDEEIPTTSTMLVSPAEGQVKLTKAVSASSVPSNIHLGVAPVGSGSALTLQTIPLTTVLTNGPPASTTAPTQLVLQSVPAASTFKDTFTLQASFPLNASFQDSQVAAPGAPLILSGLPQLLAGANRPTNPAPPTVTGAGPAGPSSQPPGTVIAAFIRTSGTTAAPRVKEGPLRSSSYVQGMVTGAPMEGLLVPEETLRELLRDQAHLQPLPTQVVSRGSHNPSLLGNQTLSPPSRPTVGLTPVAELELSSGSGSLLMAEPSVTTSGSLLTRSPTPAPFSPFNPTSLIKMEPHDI
ETV6, sequence (P41212 whole entry): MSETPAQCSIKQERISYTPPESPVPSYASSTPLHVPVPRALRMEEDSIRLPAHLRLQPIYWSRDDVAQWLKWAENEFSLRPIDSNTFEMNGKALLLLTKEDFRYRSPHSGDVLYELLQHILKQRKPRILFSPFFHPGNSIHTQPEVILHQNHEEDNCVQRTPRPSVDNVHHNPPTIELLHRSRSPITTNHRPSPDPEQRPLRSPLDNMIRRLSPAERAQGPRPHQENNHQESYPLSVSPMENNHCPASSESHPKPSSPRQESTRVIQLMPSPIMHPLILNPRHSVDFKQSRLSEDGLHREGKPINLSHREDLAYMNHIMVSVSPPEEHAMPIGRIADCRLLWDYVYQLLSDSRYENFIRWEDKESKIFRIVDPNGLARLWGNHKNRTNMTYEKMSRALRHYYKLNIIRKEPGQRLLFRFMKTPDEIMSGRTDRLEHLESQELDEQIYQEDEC
ETV5, sequence (P41161 whole entry): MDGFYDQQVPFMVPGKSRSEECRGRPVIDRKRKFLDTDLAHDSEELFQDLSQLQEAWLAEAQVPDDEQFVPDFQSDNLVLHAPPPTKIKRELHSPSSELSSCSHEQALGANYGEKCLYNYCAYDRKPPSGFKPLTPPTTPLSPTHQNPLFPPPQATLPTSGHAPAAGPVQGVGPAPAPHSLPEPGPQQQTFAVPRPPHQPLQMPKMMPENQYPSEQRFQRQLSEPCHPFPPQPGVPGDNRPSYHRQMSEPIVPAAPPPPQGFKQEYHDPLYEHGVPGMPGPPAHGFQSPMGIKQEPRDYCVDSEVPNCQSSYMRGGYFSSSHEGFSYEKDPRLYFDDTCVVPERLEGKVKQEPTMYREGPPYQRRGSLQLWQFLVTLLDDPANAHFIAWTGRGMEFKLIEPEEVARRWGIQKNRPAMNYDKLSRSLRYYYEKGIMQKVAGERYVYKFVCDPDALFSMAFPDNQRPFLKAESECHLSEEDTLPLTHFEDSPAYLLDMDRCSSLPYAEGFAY
ETV1, sequence (P50549 whole entry): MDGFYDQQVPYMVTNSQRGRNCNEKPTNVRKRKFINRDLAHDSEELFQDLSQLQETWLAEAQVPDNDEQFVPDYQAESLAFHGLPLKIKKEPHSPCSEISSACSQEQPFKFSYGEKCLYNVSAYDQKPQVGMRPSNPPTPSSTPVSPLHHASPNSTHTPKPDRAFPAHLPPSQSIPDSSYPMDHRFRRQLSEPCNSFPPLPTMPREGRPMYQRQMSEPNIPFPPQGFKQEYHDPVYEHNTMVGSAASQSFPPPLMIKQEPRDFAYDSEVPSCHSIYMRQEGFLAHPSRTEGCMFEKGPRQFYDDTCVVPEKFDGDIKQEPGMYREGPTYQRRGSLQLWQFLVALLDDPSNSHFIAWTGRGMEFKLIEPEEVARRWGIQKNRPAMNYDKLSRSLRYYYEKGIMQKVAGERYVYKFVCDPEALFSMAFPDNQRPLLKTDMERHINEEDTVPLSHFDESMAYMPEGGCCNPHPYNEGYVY
HSF1, sequence (Q00613 whole entry): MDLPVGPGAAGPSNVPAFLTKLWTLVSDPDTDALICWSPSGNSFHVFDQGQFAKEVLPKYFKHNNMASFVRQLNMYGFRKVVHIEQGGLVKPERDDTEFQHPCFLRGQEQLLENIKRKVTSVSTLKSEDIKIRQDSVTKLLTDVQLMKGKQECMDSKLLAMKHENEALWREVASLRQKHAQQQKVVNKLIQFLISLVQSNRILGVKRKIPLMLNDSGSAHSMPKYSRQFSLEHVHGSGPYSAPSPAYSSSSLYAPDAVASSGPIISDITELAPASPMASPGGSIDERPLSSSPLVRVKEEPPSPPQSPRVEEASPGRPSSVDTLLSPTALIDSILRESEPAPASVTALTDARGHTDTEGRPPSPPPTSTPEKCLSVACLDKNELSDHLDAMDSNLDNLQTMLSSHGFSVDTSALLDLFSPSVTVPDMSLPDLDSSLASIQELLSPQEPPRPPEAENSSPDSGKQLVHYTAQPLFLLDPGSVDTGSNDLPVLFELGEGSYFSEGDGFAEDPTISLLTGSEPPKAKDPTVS
CRX, sequence (O43186 whole entry): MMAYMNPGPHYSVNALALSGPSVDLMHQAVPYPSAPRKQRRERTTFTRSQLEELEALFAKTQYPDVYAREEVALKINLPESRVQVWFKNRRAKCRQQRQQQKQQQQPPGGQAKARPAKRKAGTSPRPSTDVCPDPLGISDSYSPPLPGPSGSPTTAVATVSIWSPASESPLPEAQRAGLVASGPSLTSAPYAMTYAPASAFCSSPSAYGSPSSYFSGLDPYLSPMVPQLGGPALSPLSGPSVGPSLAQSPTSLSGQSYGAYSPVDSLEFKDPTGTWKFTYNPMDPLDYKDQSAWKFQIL

Sequence	binding signal (FEV)	binding signal (ETV5)	binding signal (HSF1)	binding signal (SPIC)	binding signal (ELF4)	binding signal (ELK4)	binding signal (ELF3)	binding signal (ETV1)	binding signal (ERF)	binding signal (ETS2)	binding signal (SPDEF)	binding signal (ELF5)	binding signal (ETV3)	binding signal (ETV6)	binding signal (CRX)	binding signal (ETV3L)	binding signal (ETV7)
CGCTCG	1.08 fold enrichment (6-mer frequency, TF over GST control)	1.05 fold enrichment (6-mer frequency, TF over GST control)	1.16 fold enrichment (6-mer frequency, TF over GST control)	1.24 fold enrichment (6-mer frequency, TF over GST control)	1.17 fold enrichment (6-mer frequency, TF over GST control)	1.13 fold enrichment (6-mer frequency, TF over GST control)	1.35 fold enrichment (6-mer frequency, TF over GST control)	1.09 fold enrichment (6-mer frequency, TF over GST control)	1.2 fold enrichment (6-mer frequency, TF over GST control)	1.1 fold enrichment (6-mer frequency, TF over GST control)	1.1 fold enrichment (6-mer frequency, TF over GST control)	1.03 fold enrichment (6-mer frequency, TF over GST control)	1.08 fold enrichment (6-mer frequency, TF over GST control)	1.08 fold enrichment (6-mer frequency, TF over GST control)			
CTTGGC	1.24 fold enrichment (6-mer frequency, TF over GST control)	1.1 fold enrichment (6-mer frequency, TF over GST control)	1.03 fold enrichment (6-mer frequency, TF over GST control)	1.14 fold enrichment (6-mer frequency, TF over GST control)	1.21 fold enrichment (6-mer frequency, TF over GST control)	1.42 fold enrichment (6-mer frequency, TF over GST control)	1.19 fold enrichment (6-mer frequency, TF over GST control)	1.15 fold enrichment (6-mer frequency, TF over GST control)	1.35 fold enrichment (6-mer frequency, TF over GST control)	1.03 fold enrichment (6-mer frequency, TF over GST control)	1.14 fold enrichment (6-mer frequency, TF over GST control)	1.12 fold enrichment (6-mer frequency, TF over GST control)	1.12 fold enrichment (6-mer frequency, TF over GST control)	1.1 fold enrichment (6-mer frequency, TF over GST control)	1.03 fold enrichment (6-mer frequency, TF over GST control)	1.15 fold enrichment (6-mer frequency, TF over GST control)	1.24 fold enrichment (6-mer frequency, TF over GST control)

Source: paper PMC7862700, “An all-to-all approach to the identification of sequence-specific readers for epigenetic DNA modifications on cytosine”
